Compound activity from PubChem.
TTR transcr act = TTR transcription activation, primary screen. SH-SY5Y TTR promoter Gaussia luciferase, luminescence; 100% = recombinant luciferase protein wells. activation, % at 16.7 µM. actives 1.3% (n = 92,000);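 active = activation above the mean of all tested compounds plus 3 SD, cut at about 9.5% in these data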;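 note: cells exposed to compounds for one day before reading; 0% = median of all test compound wells on the plate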
TTR inh HuH7 = counter-screen for TTR activators: TTR transcription inhibitors in HuH7 cells; inhibition, % at 16.7 µM; HuH7 TTR promoter-Gaussia luciferase reporter, luminescence; actives 4% (n = 1,100); shares compounds with TTR transcr act;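 active = average inhibition above the solvent-only control wells' mean plus 3 SD, cut at about 15% in these data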;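 note: 0% = cells with DMSO only and 100% = cells with inhibitor control FD; inhibitors lower well luminescence so higher value means more inhibition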
TTR act confirm = human TTR transcription activation, confirmation; AID 1117280; SHSY5Y TTR promoter Gaussia luciferase, luminescence; 100% = purified Lucia enzyme wells, no cells; activation, % at 16.7 µM; shares compounds with TTR transcr act; 1,100 tested, under 10 active;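 active = mean activation above a set limit taken from the earlier primary screen, cut at about 11% in these data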;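 note: 0% = DMSO-treated cells and 100% = recombinant Lucia luciferase without cells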
* marks the source's active call; other numbers are inactive results. The full list was thinned out, with hits kept by preference.

SMILES | TTR transcr act | others
Cc1ccccc1CN1[C@@H](C)[C@H](c2ccccc2)Oc2cccc(N3CCCC3)c2S1(=O)=O | -1
O=C(Nc1nc2ncccn2c1-c1ccc(C(F)(F)F)cc1)c1ccc(F)cc1 | 7
CCN(C(=O)CSc1ccc2ccccc2c1)C1CCS(=O)(=O)C1 (centres undefined) | 2
O=C(OCc1cn(Cc2ccc(Cl)cc2)nn1)N1CCOCC1 | 1
CCc1ccc(Nc2nc(C)cc(C)c2C(N)=O)cc1 | 1
COc1cc(S(=O)(=O)NC2CCCCC2C)ccc1Cl (centres undefined) | 3
O=C(NNC(=O)c1ccccc1O)c1ccc(Br)cc1 | 1
C=C(O[C@H]1[C@H](O)CC=C(C(=O)O)[C@@H]1O)C(=O)O | 0
O=S1(=O)c2ccc(Br)cc2OC[C@@H](c2ccccc2)N1Cc1cn(CCC2OCCCO2)nn1 | -1
CC(=O)Nc1sc2c(c1-c1cc3ccccc3o1)CCNC2 | 1
CN(C)CC(CCC(CN(C)C)C(O)(c1ccccc1)c1ccccc1)C(O)(c1ccccc1)c1ccccc1 (centres undefined) | 11* | TTR inh HuH7=53*;TTR act confirm=0
CC1=CC(=O)C(C(C)C)=C/C1=N\OS(=O)(=O)c1ccccc1 | -6
COc1ccc(N2C(=O)CC(N3CCN(C(=O)c4ccco4)CC3)C2=O)cc1 (centres undefined) | -1
CCN(CC)S(=O)(=O)c1ccc2c(c1)nc(SC(C)C(N)=O)n2-c1ccc(OC)cc1 (centres undefined) | 26* | TTR inh HuH7=6;TTR act confirm=-2
CCCC/C=C1/[C@H](c2ccccc2)N(C)C2=N[C@H](c3ccccc3)CC(=O)N21 | 2
CCCCOc1ccc(C(=O)n2ccc3ccc(-c4ccc5ccn(Cc6cccc(C(=O)OC)c6)c5c4)cc32)cc1 | 0
O=C(COC(=O)c1ccc(O)cc1O)Nc1ccc2ccccc2c1 | 21* | TTR inh HuH7=-23;TTR act confirm=1
CCOc1ccc(CCNC(=O)c2cc(-c3ccccc3)c(N3CCOCC3)s2)cc1OC | -1
Cc1ccc(NC(=O)CC2SC(=NC3CCCCC3)NC2=O)cc1 (centres undefined) | 0
Cc1ccnc(SCc2cc(=O)c(OC(=O)c3ccc([N+](=O)[O-])cc3)co2)n1 | -2
Cc1ccccc1C1CCC2(CC1)CCN(CC[C@@H](O)c1ccccc1)C2=O (some centres undefined) | 2
Cc1nc(NC(=O)c2ccccc2)sc1-c1cc(C(=O)O)nn1Cc1ccccc1 | -1
COC(=O)Cn1ncn2c(cc3oc(C)cc32)c1=O | 25* | TTR inh HuH7=-15;TTR act confirm=0
CC(C)(C)c1ccc(C(=O)Nc2cc(Cl)ccc2C(=O)O)cc1 | -2
Cc1noc(C)c1COc1ccc(C(=O)Nc2ccccc2)cc1 | 0
SMILES | TTR transcr act | others
COc1ccc(-c2nc(SCC(=O)NC3CCCC3)c(-c3ccc(OC)cc3)[nH]2)cc1 | -1
CNC(C)C(=O)NC(C(=O)N1CCCC1C(=O)Nc1cccc2ncccc12)C(C)C (centres undefined) | -1
C=CCNC1CCC12CCC(c1ccccc1)CC2 (centres undefined) | 5
COc1ccc(NC(=O)Nc2nnc(N3CCCCC3C)s2)cc1OC (centres undefined) | -1
N#C/C(=C\c1ccc[nH]1)C(=O)NCC1CCCO1 (centres undefined) | 11* | TTR inh HuH7=-8;TTR act confirm=0
C#CCOCCOCCOCCNc1nc(N2CCN(C(=O)Cn3cc(CCO)nn3)CC2)nc(N2CCN(C(=O)[C@H]([C@@H](C)O)n3cc(CCCCN)nn3)CC2)n1 | 11* | TTR inh HuH7=-9;TTR act confirm=0
CCn1c(SCC(=O)Nc2ccc(C)cc2)nnc1-c1ccccn1 | 0
CN1C(=O)C(c2cn(C)c3ccccc23)(c2cn(C)c3ccccc23)c2cc(Br)ccc21 | 0
CCCn1c(C(C)Nc2nc(-c3ccc(OC)cc3)cs2)nc2ccccc21 (centres undefined) | 7
COc1cccc(OCc2cc(C(=O)N3CCCC3c3ccccn3)no2)c1 (centres undefined) | -1
CC(C)(C)c1ccc(S(=O)(=O)N2CCN(Cc3cc4c(cc3O)OCO4)CC2)cc1 | 15* | TTR inh HuH7=-7;TTR act confirm=1
C[C@H]1[C@@H](NC(=O)c2ccc(C(F)(F)F)cc2)CC[C@@]23CCCN2C(=O)CCC[C@@H]13 | 0
O=C(Nc1ccc(F)cc1)Nc1nc2ncccn2c1-c1ccc(F)cc1 | -2
Fc1ccc(Nc2nc(N3CCOCC3)nc(N3CCOCC3)n2)cc1 | 1
O=C(NCCc1c[nH]c2ccccc12)OCc1cn(Cc2ccccc2C(F)(F)F)nn1 | 0
Cc1ccc([N+](=O)[O-])cc1N=C(c1cccc([N+](=O)[O-])c1)N1CCOCC1 | 15* | TTR inh HuH7=-8;TTR act confirm=1
COc1ccc(Cn2cc(Cn3c4ccccc4c(=O)n3C(C)C)nn2)cc1 | 16* | TTR inh HuH7=-9;TTR act confirm=-1
COc1ccc(CCC(=O)N2CCN(C3CCCCC3)CC2)cc1 | 14* | TTR inh HuH7=-14;TTR act confirm=0
O=C(NCCc1ccccc1)OCc1cn(-c2ccccc2Cl)nn1 | -2
COc1ccc(CCN=C(N)NS(=O)(=O)c2ccc(C)c(C)c2)cc1OC | 1
COC(=O)[C@]12C[C@H](CC(=O)NCCCN3CCCC3=O)C(=O)N(Cc3cccc4ccccc34)C1=C[C@H](C1CCCC1)O[C@@H]2C | -1
CC1=N/C(=C\c2ccc([N+](=O)[O-])cc2)C(=O)N1c1ccc(C)c(Cl)c1 | 0
Nc1nc2ncccc2cc1C(=O)C1=C(c2ccccc2)Cc2ccccc21 | -2
CCn1c(N2CCN(S(=O)(=O)c3ccc(OC)cc3)CC2)nc2ccccc21 | 14* | TTR inh HuH7=-12;TTR act confirm=-1
COc1cc(C(=O)N2CCN(C(=O)c3ccco3)CC2)cc(OC)c1OC | -3
SMILES | TTR transcr act | others
CN(C)CCNc1ccc(CO)c2oc3ccc(O)cc3c(=O)c12 | 16* | TTR inh HuH7=-92;TTR act confirm=13*
O=C1[C@H]2[C@@H](c3ccc(Cl)cc3)N3C(=O)N(c4cccc(Cl)c4)C(=O)[C@@]3(Cc3ccccc3)[C@H]2C(=O)N1C1CCCCC1 | 16* | TTR inh HuH7=6;TTR act confirm=-1
O=C(OCc1cn(Cc2c(F)cccc2F)nn1)N1CCCC1 | 2
O=C1OCC(O)=C1Cc1ccccc1 | 5
COc1cc(O)c(C(CC(=O)N2CCC(C)CC2)c2ccc3c(c2)OCO3)c(OC)c1 (centres undefined) | -2
O=C(Nc1ccc(F)cc1)OCc1cn(Cc2cc(F)cc(F)c2)nn1 | 2
COc1ccc(CCN=C(N)NS(=O)(=O)c2cccs2)cc1OC | 4
CCOC(=O)[C@@]12CCC3=C1N(CCC3)C(=O)[C@H](CC(=O)NCC13CC4CC(CC(C4)C1)C3)C2 | 0
O=S(=O)(Nc1ccc2c(c1)OCCO2)c1cccc2nsnc12 | 1
CCC[C@H]1[C@@H](NCC2CCCCC2)CC[C@@]23CCCN2C(=O)CCC[C@@H]13 | 2
O=C(COC(=O)c1ccccn1)Nc1cccc(Cl)c1Cl | 2
CN(CC(=O)Nc1ccc(S(N)(=O)=O)cc1)Cc1ccccc1F | 16* | TTR inh HuH7=-1;TTR act confirm=1
Cc1ccccc1-c1cc2c(c3c1ccn3C)C1CCC2O1 (centres undefined) | -1
COP(=O)(CC(=O)C(Cc1ccccc1)NC(=O)OC(C)(C)C)OC (centres undefined) | 1
O=C(NCCCNC(=O)c1cnccn1)c1ccc(Cl)cc1 | 4
C=CC[C@@H](CC(=O)OC(C)(C)C)C(=O)OC[C@@H]1CCCN1C(=O)[C@H](CC=C)CC(=O)NCCO | 0
Cc1ccc(N2C(=O)[C@@H]3C(C(=O)CN4C(=O)c5ccccc5C4=O)=NN[C@@H]3C2=O)c(C)c1 | 1
COc1cccc(C2c3c(ncn(-c4ccccc4)c3=N)Oc3ccc4ccccc4c32)c1OC (centres undefined) | 2
Cc1nc(C)c(-c2ccc(SCc3ccccc3C)nn2)s1 | 16* | TTR inh HuH7=8;TTR act confirm=-1
